CYP2C9 inh: human CYP2C9 inhibition. 96,000 tested, 20% active. CYP2C9 Supersomes, luciferin-H conversion, luminescence. AID 777. inhibition, % at 5 µM;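 active = blocking of liver enzyme CYP2C9 beyond about 50% at 5 µM, limit read from the data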
CYP2C19 inhib: human CYP2C19 inhibition; P33261; CYP2C19 Supersomes, luciferin-H EGE luminescence, 30 min; inhibition, % at 5 µM; 96,000 tested, 21% active; AID 778;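 active = CYP2C19 inhibition above a set limit at 5 µM in the primary screen, cut at about 50% in these data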;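 also: plate controls were negative control wells for no effect and 2.5 mM tranylcypromine positive control for full effect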
Target sequence (P33261 whole entry, looked up): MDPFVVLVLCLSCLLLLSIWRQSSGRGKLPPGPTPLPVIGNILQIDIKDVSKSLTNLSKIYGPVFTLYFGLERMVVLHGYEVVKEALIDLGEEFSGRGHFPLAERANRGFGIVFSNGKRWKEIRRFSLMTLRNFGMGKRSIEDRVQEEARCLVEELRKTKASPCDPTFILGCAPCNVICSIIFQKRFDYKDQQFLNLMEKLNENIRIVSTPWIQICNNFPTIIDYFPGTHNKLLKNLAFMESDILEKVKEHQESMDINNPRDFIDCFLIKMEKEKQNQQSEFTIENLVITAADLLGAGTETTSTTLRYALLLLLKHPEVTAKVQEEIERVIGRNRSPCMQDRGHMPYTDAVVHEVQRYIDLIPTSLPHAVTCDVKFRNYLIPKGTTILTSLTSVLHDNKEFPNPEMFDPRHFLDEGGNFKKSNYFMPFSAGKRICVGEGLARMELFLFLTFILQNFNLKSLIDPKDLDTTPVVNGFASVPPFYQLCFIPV
Measles CPE: protection of cells from measles virus | Measles virus-infected cells, CPE protection, absorbance | protection (pct of control), % at 4 µM | 140,000 tested, 1.5% active; in the data active = protection mostly above about 24%, no sharp cut-off; inactive = mostly below about 26%
CYP2C19 act: cytochrome P450 2C19 (human) activation; activation factor at 5 µM; recombinant CYP2C19, luciferin-H EGE luminescence; hits give high values; 0 = fully inhibited enzyme, 1 = untreated enzyme; 96,000 tested, under 10 active; AID 1025; P33261;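 active = activation factor of at least 2 at 5 µM in the primary screen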;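 also: 0 = wells with 2.5 mM tranylcypromine and 1 = vehicle-only wells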
CYP2C9 activ: CYP2C9 (human) activation; recombinant CYP2C9, luciferin-H conversion, luminescence; hits give high values; factor 1 = untreated enzyme, 0 = blocked; activation factor at 5 µM; 96,000 tested, 1.4% active; AID 1024;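 active = activation factor of 2 or more for CYP2C9 at a 5 µM dose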;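 also: 0 = sulfaphenazole-blocked wells and 1 = vehicle-only wells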
The depositor's hits bear a star; / = not tested or not shown; ! = a repeat was not active. Hits are enriched below; roughly 22% of the tested compounds scored in any of these assays.

SMILES	CYP2C9 inh	CYP2C19 inhib	Measles CPE	CYP2C19 act	CYP2C9 activ
Cc1cc(C)c2c(n1)sc1c(=O)n(Cc3ccccc3Cl)nnc12	20	31	23	0.7	0.8
COc1ccc(OCC(=O)Nc2ccc(N3CCOCC3)c(Cl)c2)cc1	65*	50	11	0.5	0.4
COc1ccc(-c2noc(CSc3nnc(CCc4ccccc4)n3-c3ccccc3)n2)cc1OC	80*	99*	20	0	0.2
COc1ccc(N(CC(=O)N2CCc3ccccc3C2)S(=O)(=O)c2c(C)nn(C)c2C)cc1	64*	91*	7	0.1	0.4
Cc1sc2nc(C(C)C)nc(SCC(=O)NCc3ccco3)c2c1C	82*	78*	9	0.2	0.2
C=CCSc1ncccc1C(=O)NCc1ccccc1	11	88*	80*	0.1	0.9
Cc1cc(C(=O)CSc2nnnn2C)c(C)n1-c1cccc(F)c1	45	95*	3	0.1	0.6
Cc1ccc(-n2c(SCC3CCCCO3)nnc2-c2ccco2)cc1 (configuration not stated)	58*	13	6	0.9	0.4
Cc1ccc2cc(C#N)c(NCc3ccco3)nc2c1	45	40	7	0.6	0.5
O=C(CSCSCC(=O)NCC1CCCO1)NCC1CCCO1 (configuration not stated)	-6	-17	14	1.2	1.1
CCCCNC(=O)CN(c1ccc(Cl)c(Cl)c1)S(C)(=O)=O	/	/	11	/	/
CC(=C/C(=O)O)/C(=C/c1ccccc1)C(=O)O	/	/	11	/	/
Cc1cc(C(=O)OCn2nnc3ccccc3c2=O)c(C)o1	38	53*	15	0.5	0.6
O=C(CN(Cc1ccccc1)S(=O)(=O)c1ccccc1)N/N=C/c1ccc([N+](=O)[O-])cc1	/	/	4	/	/
Cc1ccc2nc(SCC(=O)NCc3ccco3)[nH]c2c1	41	17	6	0.8	0.6
CCCC(=O)NCCCc1nc2ccccc2n1C(C)C	-41	7	6	0.9	1.4
CCCOc1cccc(C(=O)N(Cc2ccco2)C2CCS(=O)(=O)C2)c1 (configuration not stated)	/	/	28	/	/
COc1ccccc1CNC(=O)C1=C(C)C(=O)OC12CCC(C)CC2 (configuration not stated)	72*	98*	5	0	0.3
O=C(Nc1ccccc1Br)C1CCN(C(=O)Cc2ccccc2)CC1	/	/	13	/	/
CCOc1c(C)cc(-c2ncccc2O)cc1C	22	69*!	5	0.3	0.8
Nc1nc(CN2CCCCCC2)nc(Nc2ccccc2)n1	1	11	6	0.9	1
CCC(=O)N1C(Cc2ccccc2)COC1(C)C (configuration not stated)	/	/	13	/	/
O=c1cc2c(nn1Cc1ccc(Cl)cc1)-c1ccccc1CC2	97*	97*	22	0	0
O=C1c2ccccc2C(O)N1CCN1CCOCC1 (configuration not stated)	/	/	7	/	/
O=C(Cn1ccc(C(F)(F)F)n1)Nc1ccc(S(=O)(=O)NCc2ccco2)cc1	/	/	7	/	/
CCOc1ccccc1CNC(=O)CCN1C(=O)COc2ccccc21	-86	75*	5	0.3	1.9
COc1ccc(/C(N)=N/OC(=O)CSc2ccccc2)cc1OC	29	28	30	0.7	0.7
CC1=C(C(=O)OC(C)C)C(C)NC(=O)N1 (configuration not stated)	5	2	12	1	1
CCOC(=O)c1sc(N)c(C#N)c1CSc1nnc(C2CC2)n1N	74*	88*	25	0.1	0.3
Cc1cc(N)n(-c2ccc3ccccc3c2)n1	1	12	1	0.9	1

Compound activity: PubChem, several laboratories
